# HTT cytoprotect – Huntington cell model cytoprotection by ATP luminescence. PC12 HTT-Q103 induced, cytoprotection, ATP luminescence, 40 h. AID 1471. Potency, µM (series often up to 56.4 µM), most hits filed as activators. 230,000 tested, 0.14% active; active means well fitted curve in the direction sought with a large enough effect; inconclusive means small, poorly fitted or top-dose-only effect, or another doubt; inactive means no such curve, though single readings can be large; an effect the other way counts as inactive or inconclusive; further: nearly all actives have a fitted effect of over 45% in size
#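 Quantitative HTS on tebufenozide-induced (100 nM) PC12 cells expressing HTTQ103 exon 1–GFP; compounds tested as a concentration series; survival measured via cellular ATP.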
# Lamin A splicing – changes lamin A minigene splicing in HeLa cells. HeLa LMNA splicing GFP/RFP minigene ratio, 48 h. Potency, µM (doses to about 46.1 µM), hits mostly inhibitors. 200,000 tested, 0.01% active; active means well fitted inhibition curve with a large enough effect in the signal ratio, with a control signal flat, not every such curve was filed as active; inconclusive means small, poorly fitted or top-dose-only effect, or effect the other way, or a change in a side signal; the % refers to the signal ratio
#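 Read-out is the ratio of GFP to DsRed2 object intensity, acquired by 488 nm laser-scanning cytometry on HeLa lamin A-EGFP minigene reporter cells. Compound incubation 48 hrs at 37 °C in Opti-MEM with 2% FBS; DMSO 0.5% final.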
# KDM4E inh – JMJD2E (human) inhibition. B2RXH2. JMJD2E catalytic domain, FDH-coupled NADH fluorescence (FDH is formaldehyde dehydrogenase). Potency, µM (titrated, usually from 57.1 µM), usual class: inhibitors. 230,000 tested, 1.6% active. AID 2147; further: nearly all actives have a fitted effect of over 50% in size
# Target sequence (B2RXH2 1-337 limits assumed): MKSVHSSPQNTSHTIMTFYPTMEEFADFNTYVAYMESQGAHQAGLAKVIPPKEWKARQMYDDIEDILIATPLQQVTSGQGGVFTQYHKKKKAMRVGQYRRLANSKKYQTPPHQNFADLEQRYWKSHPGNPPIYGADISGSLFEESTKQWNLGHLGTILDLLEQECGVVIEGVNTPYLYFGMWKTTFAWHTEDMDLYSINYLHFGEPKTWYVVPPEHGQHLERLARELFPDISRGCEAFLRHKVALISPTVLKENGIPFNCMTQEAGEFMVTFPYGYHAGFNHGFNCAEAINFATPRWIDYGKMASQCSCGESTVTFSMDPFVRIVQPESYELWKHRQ
# ALDH1A1 inh – ALDH1A1 (human) enzyme inhibition | Potency, µM (highest dose often 75.3 µM), hits mostly inhibitors | P00352 | Purified ALDH1A1, NADH fluorescence, propionaldehyde substrate | 220,000 tested, 7.3% active
# HttQ103 aggreg – inhibitors of mutant huntingtin aggregate formation in PC12 cells; AID 1688; PC12 HttQ103-GFP aggregates, Acumen cytometry, 40 h; Potency, µM (series often up to 46.1 µM), usual class: inhibitors; 220,000 tested, 1.1% active; active means well fitted curve in the direction sought with a large enough effect; inconclusive means small, poorly fitted or top-dose-only effect, or another doubt; inactive means no such curve, though single readings can be large; an effect the other way counts as inactive or inconclusive; further: nearly all actives have a fitted effect of over 60% in size
#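 PC12 cells stably carrying ecdysone-inducible HTT exon 1 Q103–GFP were induced with tebufenozide (100 nM final) and treated with library compounds in titration. GFP aggregates in lysates were counted by laser scanning cytometry.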
# HPGD block – inhibitors of human 15-hydroxyprostaglandin dehydrogenase (HPGD); Potency, µM, most hits filed as inhibitors; purified HPGD, NADH fluorescence kinetic, PGE2 substrate; P15428; 150,000 tested, 4.3% active
# Target sequence (P15428 whole entry, looked up): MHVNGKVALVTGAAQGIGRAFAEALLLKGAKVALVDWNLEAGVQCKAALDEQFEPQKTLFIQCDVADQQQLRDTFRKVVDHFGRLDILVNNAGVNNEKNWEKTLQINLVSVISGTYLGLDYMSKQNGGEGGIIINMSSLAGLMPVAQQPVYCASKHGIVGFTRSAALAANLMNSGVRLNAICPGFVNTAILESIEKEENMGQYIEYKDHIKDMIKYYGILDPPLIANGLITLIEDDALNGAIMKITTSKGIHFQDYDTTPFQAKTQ
#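 20 nM HPGD preincubated 15 min at room temperature with compound in 50 mM Tris-HCl pH 8, 0.01% Tween 20. Started with 1 mM NAD+ and 30 uM prostaglandin E2; NADH fluorescence (360/450 nm) read 5 times over 30-s intervals, last minus first.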
# A number is an active result; - = inactive; ? = inconclusive; . = no result shown; ! = not active in a repeat; [ ] = remark or other dose. A selection: hits, their analogues and other compounds. The true share with any hit is near 9.2%. Unless noted, the call rests on the fitted dose curve; in most records, active means well fitted inhibition curve with a large enough effect (not every such curve was filed as active); inconclusive means small, poorly fitted or top-dose-only effect, or another doubt; inactive means no such curve, though single readings can be large or run the other way.
SMILES,HTT cytoprotect,Lamin A splicing,KDM4E inh,ALDH1A1 inh,HttQ103 aggreg,HPGD block
CC(=O)OCCCNc1cc(Sc2ccc(Cl)cc2)c2nonc2c1[N+](=O)[O-],-[10 µM],-,-,?,-,12.6µM
CNC(=O)c1ccc(Oc2ccc(C(=O)NC)cc2)cc1,-,-,-,-,?,2.5µM
O=C1c2ccccc2C(Nc2ccc(S(=O)(=O)N3CCOCC3)cc2)N1c1cccnc1 (stereo not given),-,-,-,-,-,-
CCCN1C(=O)SC(CC(=O)Nc2ccc(C)cc2)C1=O (stereo not given),-[10 µM],-,-,22µM,-,-
COc1ccc(S(=O)(=O)N2CCC(C(=O)N3CCc4ccccc4C3)CC2)cc1,-,?,-,?,-,35.5µM
Cc1cccc(NC(=O)CC2SC(=O)N(c3ccccc3)C2=O)c1 (stereo not given),-,-,-,10µM,-,-
COC1C=CO[C@@]2(C)Oc3c(C)c(O)c4c(O)c(c(C=NN5CCN(C)CC5)c(O)c4c3C2=O)NC(=O)/C(C)=C\C=CC(C)C(O)[C@@H](C)C(O)C(C)[C@H](OC(C)=O)C1C (stereo not given in full),-,.,12.6µM,-,-,-
NNC(=O)c1cncc(Br)c1,-[10 µM],.,-,.,-[9.22 µM],.
CCOc1ccccc1NC(=O)N1CCC(C(=O)c2ccc(F)cc2)CC1,-,-,-,5µM,-,-
COc1ccc(C(=O)NCc2ccc3[nH]c(C)cc3c2)cc1OC,.,.,-,20µM,-,.
NN/C(=C\[N+](=O)[O-])Nc1ccccc1,-,?,-,?,-,.
CCOC(=O)c1sc(N)c(C(=O)OC)c1C,-[10 µM],.,?,-,-[9.22 µM],.
COc1cccc(-c2csc(N3CCN(C(=S)Nc4ccccc4)CC3)n2)c1,-,-[0.0737 µM],-,-,-,-
CCOC(=O)c1ccccc1NC(=O)N1CCC(N2CCN(Cc3ccccc3)C(=O)C2=O)CC1,.,-,.,.,.,.
CC(=O)Nc1ccc(NS(=O)(=O)c2ccc3[nH]c4c(c3c2)CCCCC4)cc1,.,-,.,.,.,.
COc1ccc(-c2cc(CNC(=O)CCl)on2)cc1,-,?,-,?,18µM,-
COc1ccccc1N1CCN(C(=O)c2ccc(CS(=O)(=O)c3ccccc3OC)o2)CC1,-,?,-,17.8µM,-,-
CC1CC(C)CN(CC(=O)NC(c2ccccc2)c2ccccc2)C1 (stereo not given),-[10 µM],.,-,11µM,-[9.22 µM],.
COCCCNC(=S)NNC(=S)Nc1ccc(F)cc1F,-,-,-,7.9µM,-[9.22 µM],?
O=c1oc2cc(Br)ccc2n1CSC1=NCCS1,-,?,-,?,?,22µM
CC1CCN(S(=O)(=O)c2cc([N+](=O)[O-])ccc2Cl)CC1,-,.,-,3.5µM,-,.
O=C(NC1CCCCC1)c1nn2c(C(F)(F)F)cc(-c3ccco3)nc2c1Br,-,-,-,22.4µM,-,-
CC(C)Oc1nnnn1-c1ccccc1,-,-,-,-,-,-
COc1ccc(OC)c(NC(=O)C2=C(C)C(=O)OC23CCCCCC3)c1,.,-,.,.,.,.
COc1ccc(C(C)=O)cc1CSc1nnc(SCc2cc(C(C)=O)ccc2OC)s1,-[10 µM],.,-,.,-[9.22 µM],.
SMILES,HTT cytoprotect,Lamin A splicing,KDM4E inh,ALDH1A1 inh,HttQ103 aggreg,HPGD block
N#Cc1cn(-c2ccccc2)nc1-c1ccc2c(c1)OCCO2,-[0.074 µM],-,?,-,-,-
S=C(NCCC(c1ccccc1)c1ccccc1)Nc1ccc(Cl)cc1,-,?,-,-,?,-
CCC(=O)N1CCN(c2ccc(NC(=S)NC(=O)c3cccc([N+](=O)[O-])c3)cc2)CC1,-[10 µM],-,-,?,-,-
N#CC1c2ccccc2C=CN1C(=O)c1ccccc1 (stereo not given),-[10 µM],.,-,.,-[9.22 µM],.
CN1CCN(C(=O)c2ccc(-c3nn(C)c(=O)c4ccccc34)cc2)CC1,-[0.074 µM],.,.,.,.,.
COc1ccc(OCC(=O)OCc2cc(=O)n3nc(-c4cccs4)sc3n2)cc1,.,-,.,.,.,.
CN(C)c1ccc(-c2nccc(NCc3cccs3)n2)cc1,-,?,.,?,.,.
COc1cc(S(=O)(=O)N2CCCCCC2)ccc1Cl,-,-,-,-,-,-
N#CC(=C(/N)Sc1ccccc1N)/C(C#N)=C(/N)Sc1ccccc1N,-[1.9 µM],.,?,.,.,28.2µM
O=C(O)[C@@H]1CCCNC1,-,-,-,-,.,-
O=C(O)CP(=O)(O)O,?,?,-,-,-,32µM!
COc1cc(/C=C2/NC(=O)N(Cc3ccccc3F)C2=O)cc(OC)c1O,-,.,?,10µM,-,.
CC1CCN(C(=O)CN2C(=O)C(=O)c3ccccc32)CC1,-,-,-,0.35µM,-,-
CCCOc1ccc(N2C(=O)CC(NCCNc3ccc(S(=O)(=O)CC)cc3)C2=O)cc1 (stereo not given),-[10 µM],-,-,?,-,-
Cc1noc(NS(=O)(=O)c2ccc(NC(=O)CSc3nc4ccccc4[nH]3)cc2)c1C,-,-,-,?,-,-
Cc1nonc1OC(C)CNc1ccc([N+](=O)[O-])cc1 (stereo not given),-,-,-,?,?,28.2µM
O=C(NNS(=O)(=O)c1ccc(Cl)cc1)c1cnn(-c2ccccc2)c1-n1cccc1,-,-,-,2µM,-,-
C=CCN1/C(=C(\C#N)C2=NS(=O)(=O)c3ccccc32)N(C)c2ccccc21,-,-,-,-,-,14µM
Cc1ccc(CN2CCN(Cc3c[nH]c4ccccc34)CC2CCO)o1 (stereo not given),-[10 µM],.,-,-,-[9.22 µM],.
O=C(CSc1ncnc2ccccc12)NCc1ccco1,-[10 µM],-,-,-,-,15.8µM
CCn1c(=O)c([N+](=O)[O-])c(NCC(O)c2ccccc2)c2ccccc21 (stereo not given),.,?,-,?,-,16µM
Cc1cc(C(C)(C)C)nc2[nH]n(-c3ccccc3)c(=O)c12,-,-,-,-,-,16µM
Cc1ccc2nc(NC(=O)CN3C(=O)C4CC=CCC4C3=O)sc2c1 (stereo not given),-[10 µM],-,-,-,-,.
O=C(CN1C(=O)S/C(=C/c2ccncc2)C1=O)N1CCOCC1,.,-,-,25µM,-,-
O=C(CSc1ccc(Cl)cc1)N1CCN(c2ccc(Cl)cc2[N+](=O)[O-])CC1,-,-,-,-,11µM,-
SMILES,HTT cytoprotect,Lamin A splicing,KDM4E inh,ALDH1A1 inh,HttQ103 aggreg,HPGD block
COC(=O)CSc1nsc(SCC(=O)OC)c1C#N,-[10 µM],-,-,-,-,-
O=C(COc1ccccc1)NNc1c2ccccc2nc2ccccc12,-[10 µM],?,-,?,-,-
CC1(C)CC1C(=O)N/C(=C/CCCCSCC(N)C(=O)O)C(=O)O (stereo not given),-,.,.,.,-,.
COCCNC(=O)c1ccc(N2CCCCC2)c(NS(=O)(=O)c2ccc(C)cc2)c1,-[10 µM],-,?,8.91µM,-,-
CC(=O)C1=NN(c2ccccc2)C(c2ccc3c(c2)OCO3)N1c1ccc(N2CCOCC2)cc1 (stereo not given),.,?,-,?,-,-
COc1ccc(-c2cnn3c(N)c(S(=O)(=O)c4ccccc4)cnc23)cc1,-[10 µM],-,-,-,-,20µM
O=C(NCCN1CCOCC1)c1cc2cc([N+](=O)[O-])ccc2s1,-,?,-,-,-[9.22 µM],.
Cc1ccc(NC(=O)c2ccc(Cl)cc2Cl)cc1O,-[10 µM],.,-,.,-[9.22 µM],.

# Compound activity: PubChem, National Center for Advancing Translational Sciences (NCATS)
